In PubChem BioAssay AID1649 (The Scripps Research Institute Molecular Screening Center, 2009):
This is one part of the list. Unmarked numbers belong to inactive results. Rule as the data show it: active = activation above about 33%; inactive = the rest.

Assay: NPY-Y2 potentiators or agonists, counter-screen for NPY-Y1 potentiator project, cell-based, fluorescence (AID 1649)
Conditions: HEK293-CNG cells, membrane-potential fluorescence (FLIPR), 1536-well; at 3.6 µM; hits give high values

SMILES | activation [%]
Cc1nn(Cc2ccccc2Cl)c(Cl)c1C(=O)OC(C(=O)NC(N)=O)C(C)C (configuration not stated) | 23.6
CSC1=NP(=S)(SC)N(C)c2nc3n(c21)CCC3 (configuration not stated) | 3.63
